# Assay results reported in PubChem BioAssay.
# Records with an inconclusive call do not appear. Calls of active or inactive are those of the source.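 Rule for the calls, unless noted: active = RAM network inhibition above 8.4% in each of two replicates, 3 SD over the compound average; inconclusive = above 8.4% inhibition in only one replicate; inactive = 8.4% inhibition or less in each replicate.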
# Experiments:
# [1] = reducers of endogenous Her2 protein level, primary screen, SKBR3 breast tumor cells, AlphaScreen, ATP viability (AID 461;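 active = Her2 level under about 52% in both replicate screens, with viability over 70% of control, limit read from the data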;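 for Her2 level: lower value means less Her2 protein in the cells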;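 for viability: percent of carrier control wells set as 100% viability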); details: 18-24 h, measured here: SKBR3 viability, ATP luminescence, at 10 µM
# [2] = target: Receptor tyrosine-protein kinase erbB-2 (Homo sapiens) (UniProt P04626); test: as above; details: 18-24 h, at 10 µM, stronger effect = lower value
# [3] = SK-BR-3 cell growth inhibitors, pilot screen, 24 h, human (AID 572;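 active = viability at or below 10% of carrier control in both of two separate runs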;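 note: compound exposure lasted between 18 and 24 h rather than exactly 24 h; 100% = carrier-treated control wells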); details: SK-BR-3 viability, CellTiter-Glo luminescence, at 10 µM, stronger effect = lower value
# [4] = HUVEC growth inhibition – cell-based, human, primary screen (AID 575;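 active = viability at or below 30% in both replicate assays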;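 note: 100% = median of untreated cell wells with 0.1% DMSO on each plate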); details: HUVEC proliferation, CellTiter-Glo luminescence, 72 h; at 10 µM; stronger effect = lower value
# [5] = growth inhibitors of H69AR lung tumor, primary screen, human, duplicate replicates (AID 580;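 active = viability at or under a set limit in both replicates, limit being median viability minus 3 SD, cut at about 48% in these data, passing the limit was not always enough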;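 note: 100% = mean luminescence of untreated wells and 0% = no signal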); details: H69AR lung tumor cells viability, ATP luminescence, 72 h; at 10 µM; stronger effect = lower value
# [6] = reversal of MRP1-mediated doxorubicin resistance, pilot screen, H69AR cells, doxorubicin co-treatment (AID 601;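 active = viability loss from added drug above about 55%, and viability with drug at most 40%, in both replicates, limit read from the data, passing the limit was not always enough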); details: CellTiter-Glo, 72 h, at 10 µM; for differential viability (reversal): stronger effect = higher value
# [7] = 384-well plate pilot, post-Golgi transport modulator project, inhibition of yeast transport mutant growth (AID 636; in the data active = inhibition above about 31%); details: absorbance 615 nm, about 18 h, stronger effect = higher value
# [8] = growth suppression of yeast trafficking mutant, preliminary HTS, modulators of trafficking downstream of Golgi apparatus project, 1536-format plate, OD 615 nm (AID 637; in the data active = inhibition above about 30%); details: yeast transport mutant growth, absorbance 615 nm, 18 h; stronger effect = higher value
# [9] = OD615 S. cerevisiae growth inhibition, permissive medium, pilot counter-assay, permissive growth control for S. cerevisiae lifespan shortening project (AID 705;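 active = growth inhibition above 25% in both replicates, a cutoff set 3 SD above the mean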); details: OD615, 24 h, at 10 µM, stronger effect = higher value
# [10] = Restrictive medium S. cerevisiae growth inhibition, OD615, pilot screen of yeast lifespan reduction project, restrictive growth control (AID 706;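 active = growth inhibition above a set limit, 3 SD over mean compound inhibition, in both replicates, cut at about 43% in these data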;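 note: modified DeaD lifespan yeast strain shifted to restrictive glucose medium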); details: OD615, 48 h, at 10 µM, stronger effect = higher value
# [11] = viability gain of MRP-1-high H69AR cells under doxorubicin, pilot screen, MRP-1 activator project, CellTiter-Glo, duplicate (AID 807;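 active = viability increase at or above a cutoff of the median across tested compounds plus 3 SD, cut at about 8.5% in these data, passing the limit was not always enough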;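 note: compound pretreatment 18-22 h then 72 h combined with doxorubicin; 0% = doxorubicin alone and 100% = vehicle without doxorubicin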); details: H69AR viability with doxorubicin, CellTiter-Glo luminescence; at 10 µM; stronger effect = higher value
# [12] = growth suppression of beta-catenin knockout HCT116, pilot screen, human colon tumor cells (AID 823;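 active = cell viability at or below a set limit in both duplicate runs, the limit being the all-compound median minus 4 SD, cut at about 23% in these data, passing the limit was not always enough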;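 note: 0% = wells killed by 20 µM Hyamine and 100% = untreated DMSO cell wells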); details: CellTiter-Glo, 60 h, at 10 µM, stronger effect = lower value
# [13] = growth suppression of PTEN-deleted HCT116, pilot screen, cell-based, HCT116 clonal line, CellTiter-Glo (AID 824;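 active = viability at or below 27.92% in each of two runs, the all-compound median minus 4 SD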;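 note: 0% = 20 µM Hyamine control and 100% = vehicle cell control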); details: 60 h, at 10 µM, stronger effect = lower value
# [14] = inhibitors of the yeast RAM network, pilot screen, dse1pr::URA3 reporter, 5-FOA selection (AID 869;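 active = inhibition over a set limit, the all-compound mean plus 3 SD, in both replicate runs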;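 note: 0% = DMSO wells with no growth and 100% = 10 µM 1-NA-PP1 with full growth; RAM network block rescues cells from 5-FOA so hits raise OD615 growth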); details: S. cerevisiae dse1pr::URA3 5-FOA growth, OD615, 2 d; at 10 µM; stronger effect = higher value; strain carries analog-sensitive mutant Cbk1 kinase
# [15] = RAM signaling pathway blockade in yeast – S. cerevisiae, Pdr1DBD-CYC8 efflux-inhibited sensitized strain, primary screen (AID 1298);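 note: 0% = DMSO untreated cells without growth and 100% = 10 µM 1-NA-PP1 full growth; higher means more yeast growth rescued from 5-FOA killing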; details: S. cerevisiae cbk1-as DSE1-URA3 strain, 5-FOA growth OD615, 2 d; at 50 µM; stronger effect = higher value
# [16] = H69AR cells + 2 uM doxorubicin, measured here: viability with 2 uM doxorubicin, stronger effect = lower value
# [17] = H69AR cells, compound alone cytotoxicity
# Chain of Receptor tyrosine-protein kinase erbB-2 (Homo sapiens) (P04626 whole entry, looked up): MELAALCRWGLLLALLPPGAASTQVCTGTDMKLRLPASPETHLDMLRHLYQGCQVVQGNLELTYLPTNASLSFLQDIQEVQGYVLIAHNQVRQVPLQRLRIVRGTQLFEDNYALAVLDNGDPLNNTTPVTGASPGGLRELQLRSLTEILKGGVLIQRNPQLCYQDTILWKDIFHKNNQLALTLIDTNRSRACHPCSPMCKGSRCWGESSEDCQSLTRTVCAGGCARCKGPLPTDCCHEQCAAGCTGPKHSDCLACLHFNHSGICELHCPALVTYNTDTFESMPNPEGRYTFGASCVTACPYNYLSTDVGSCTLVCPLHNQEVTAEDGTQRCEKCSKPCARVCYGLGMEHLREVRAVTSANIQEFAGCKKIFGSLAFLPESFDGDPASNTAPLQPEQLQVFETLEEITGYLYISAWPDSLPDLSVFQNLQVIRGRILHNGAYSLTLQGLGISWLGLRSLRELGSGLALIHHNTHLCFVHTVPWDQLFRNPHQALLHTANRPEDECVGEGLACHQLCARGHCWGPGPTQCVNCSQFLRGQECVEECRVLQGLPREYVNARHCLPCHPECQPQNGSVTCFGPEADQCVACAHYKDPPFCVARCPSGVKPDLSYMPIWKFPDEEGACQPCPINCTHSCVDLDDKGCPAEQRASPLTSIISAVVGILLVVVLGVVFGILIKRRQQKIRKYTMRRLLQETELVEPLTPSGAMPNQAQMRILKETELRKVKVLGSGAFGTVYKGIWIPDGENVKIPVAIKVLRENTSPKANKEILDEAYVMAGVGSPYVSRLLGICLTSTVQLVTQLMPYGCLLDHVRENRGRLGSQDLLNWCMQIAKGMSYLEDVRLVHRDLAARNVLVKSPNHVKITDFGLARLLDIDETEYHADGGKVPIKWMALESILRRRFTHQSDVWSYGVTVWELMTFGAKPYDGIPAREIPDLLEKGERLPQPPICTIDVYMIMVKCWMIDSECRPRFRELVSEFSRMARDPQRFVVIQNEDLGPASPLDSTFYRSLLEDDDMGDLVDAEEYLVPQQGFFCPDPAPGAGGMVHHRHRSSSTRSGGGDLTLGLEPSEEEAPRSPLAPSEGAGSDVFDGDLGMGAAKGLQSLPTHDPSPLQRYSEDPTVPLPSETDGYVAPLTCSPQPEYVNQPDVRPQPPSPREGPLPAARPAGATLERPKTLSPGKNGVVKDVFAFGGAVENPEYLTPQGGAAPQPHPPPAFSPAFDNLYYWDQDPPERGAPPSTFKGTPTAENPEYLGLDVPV
Compound,viability [1] [%],Her2 level [2],viability [3],viability [4],viability [5],differential viability (reversal) ([6]; H69AR cells + 2 uM doxorubicin),"viability [6, 16] [%]","viability [6, 17] [%]",inhibition [7],inhibition [8],growth inhibition [9],growth inhibition [10],viability increase [11],viability [12],viability [13],inhibition [14],RAM network inhibition [15]
Nc1[nH]nc2nc(N3CCCC3)nc(-c3ccccc3)c12,113,97.5% (inactive),113% (inactive),92% (inactive),95.6% (inactive),7% (inactive),88.6,95.6,-6.27% (inactive),2.1% (inactive),-6.15% (inactive),-9.01% (inactive),-4.09% (inactive),99% (inactive),90.9% (inactive),0.285% (inactive),-0.16% (inactive)
CCN1CCN(Cc2ccc(NC(=O)Nc3ccccc3)cc2)CC1,82,106% (inactive),82% (inactive),82.5% (inactive),88.7% (inactive),-0.57% (inactive),89.3,88.7,2.82% (inactive),0.33% (inactive),-11.3% (inactive),-11.3% (inactive),0.37% (inactive),103% (inactive),98.7% (inactive),1.09% (inactive),1.93% (inactive)
COC(=O)c1oc2ccc(Br)cc2c1NC(C)=O,94,81% (inactive),94% (inactive),96.1% (inactive),98.2% (inactive),3.47% (inactive),94.7,98.2,-4% (inactive),1.33% (inactive),-7.17% (inactive),0.76% (inactive),1.21% (inactive),102% (inactive),98.4% (inactive),0.08% (inactive),2.66% (inactive)
NC(=O)c1cccc2c1C(=O)N(C1CCCCC1)C2,109,99.5% (inactive),109% (inactive),76% (inactive),88.9% (inactive),-2.49% (inactive),91.4,88.9,-0.77% (inactive),-1.33% (inactive),-7.48% (inactive),-4.63% (inactive),-0.58% (inactive),101% (inactive),95.3% (inactive),0.59% (inactive),3.36% (inactive)
C/C=C/Cn1c(SCCCc2ccccc2)nc2c1c(=O)[nH]c(=O)n2C,89.5,72% (inactive),89.5% (inactive),61.2% (inactive),69.6% (inactive),0.835% (inactive),68.8,69.6,1.07% (inactive),3.61% (inactive),-15.3% (inactive),1.29% (inactive),-3.52% (inactive),66.8% (inactive),52.6% (inactive),1.32% (inactive),9.17% (inactive)
CCC(=O)N1CCN(c2nc(-c3ccccc3)c3c(c2C#N)CCCC3)CC1,105,93% (inactive),105% (inactive),97.2% (inactive),156% (inactive),72.2% (inactive),84,156,-8.24% (inactive),4.59% (inactive),-2.54% (inactive),-4.34% (inactive),-5.2% (inactive),75.8% (inactive),73.1% (inactive),0.35% (inactive),2.27% (inactive)
Cc1ccc(C)c(NC(=O)CSc2nnc(-c3ccccc3)o2)c1,89.5,104% (inactive),89.5% (inactive),111% (inactive),89.6% (inactive),9.51% (inactive),80.1,89.6,-6.4% (inactive),-4.5% (inactive),-4.45% (inactive),-0.695% (inactive),1.83% (inactive),95.9% (inactive),97.2% (inactive),0.49% (inactive),1.79% (inactive)
O=C(Nc1ccncc1)C1CCCN(S(=O)(=O)c2cccc3cccnc23)C1 (stereo not drawn),84.5,104% (inactive),84.5% (inactive),63% (inactive),17.4% (active),-58.8% (inactive),76.2,17.4,-7.07% (inactive),3.33% (inactive),-10.3% (inactive),-4.11% (inactive),-6.31% (inactive),19.9% (active),23.8% (active),1.59% (inactive),2.56% (inactive)
Cc1cc2ncc(-c3ccc(Cl)cc3)c(N)n2n1,83,114% (inactive),83% (inactive),69.6% (inactive),82.7% (inactive),-0.45% (inactive),83.1,82.7,-4.93% (inactive),-0.5% (inactive),-12.6% (inactive),-0.665% (inactive),-4.85% (inactive),88% (inactive),85.4% (inactive),1.27% (inactive),1.2% (inactive)
COc1ccc(NC(=O)c2cnc3n(c2=O)CCS3)cc1OC,112,106% (inactive),112% (inactive),88.2% (inactive),95.7% (inactive),11.8% (inactive),83.9,95.7,-3.07% (inactive),-4.59% (inactive),-14.6% (inactive),-5.98% (inactive),1.5% (inactive),109% (inactive),103% (inactive),2.45% (inactive),7.24% (inactive)
COc1ccc(OC)c(S(=O)(=O)N2CCN(c3c(C)cccc3C)CC2)c1,100,86% (inactive),100% (inactive),79.5% (inactive),86.9% (inactive),3.56% (inactive),83.4,86.9,-8.53% (inactive),2.33% (inactive),0.405% (inactive),6.42% (inactive),-2.38% (inactive),68% (inactive),82.5% (inactive),1.79% (inactive),6.46% (inactive)
COC(=O)CN1C(=O)C(O)(CC(=O)c2ccc(Cl)cc2)c2ccccc21 (stereo not drawn),87.5,88.5% (inactive),87.5% (inactive),94.4% (inactive),70.5% (inactive),-21.3% (inactive),91.8,70.5,-6.8% (inactive),5% (inactive),-0.49% (inactive),-8.47% (inactive),-3.44% (inactive),87.3% (inactive),91.5% (inactive),1.81% (inactive),0.35% (inactive)
CCOC(=O)c1c(C)n(C)c2c(C)cc(O)c(OC(C)=O)c12,93,83.5% (inactive),93% (inactive),103% (inactive),101% (inactive),13.4% (inactive),87.3,101,-3.9% (inactive),0.5% (inactive),-11.9% (inactive),-6.75% (inactive),-5.24% (inactive),78.5% (inactive),86.8% (inactive),1.42% (inactive),1.23% (inactive)
COc1ccc(OCC(=O)N2CC3(C)CC2CC(C)(C)C3)cc1 (stereo not drawn),96,84% (inactive),96% (inactive),108% (inactive),99.8% (inactive),17% (inactive),82.8,99.8,-3.2% (inactive),-2.9% (inactive),-9.87% (inactive),-0.89% (inactive),0.69% (inactive),97.9% (inactive),92% (inactive),1.06% (inactive),1.07% (inactive)
O=C(CCn1c(=O)oc2ccccc21)NCCN1CCOCC1,104,120% (inactive),104% (inactive),93.4% (inactive),85.9% (inactive),-3.67% (inactive),89.6,85.9,0.8% (inactive),-6.5% (inactive),-9.38% (inactive),-6.78% (inactive),-1.28% (inactive),107% (inactive),101% (inactive),2.63% (inactive),4.16% (inactive)
CCn1cc(SCC(=O)NCC2CCCO2)c2ccccc21 (stereo not drawn),88,93.5% (inactive),88% (inactive),102% (inactive),85.5% (inactive),-9.37% (inactive),94.9,85.5,-4.67% (inactive),-0.5% (inactive),4.53% (inactive),-6.71% (inactive),-1.64% (inactive),94.8% (inactive),99.9% (inactive),1.44% (inactive),4.96% (inactive)
COc1ccccc1NC(=O)N1CCN(c2cccc(C(F)(F)F)c2)CC1,89,98.5% (inactive),89% (inactive),78.1% (inactive),95.2% (inactive),16.9% (inactive),78.2,95.2,-3.11% (inactive),-10.3% (inactive),-10.8% (inactive),3.75% (inactive),2.13% (inactive),89.5% (inactive),84.7% (inactive),0.115% (inactive),2.91% (inactive)
Cc1cc(N)n2nc(-c3ccccc3)cc2n1,95,71% (inactive),95% (inactive),57.4% (inactive),80.1% (inactive),11.5% (inactive),68.5,80.1,-1.82% (inactive),-0.33% (inactive),-14.1% (inactive),-13.9% (inactive),-3.46% (inactive),65.1% (inactive),65.3% (inactive),1.33% (inactive),4.23% (inactive)
COc1cc(C2NC(=O)NC(C)=C2C(=O)OCC2CCCO2)ccc1O (stereo not drawn),90.5,86.5% (inactive),90.5% (inactive),94.4% (inactive),103% (inactive),5.47% (inactive),97.4,103,-6.08% (inactive),-2.13% (inactive),-7.94% (inactive),-14.9% (inactive),-1.14% (inactive),91.1% (inactive),88.3% (inactive),1.59% (inactive),1.93% (inactive)
